Assay results published in PubChem BioAssay AID1645860 (Buhrlage Lab, Dana-Farber Cancer Institute and Novartis …, 2021).
About 2,500 (5.3%) of roughly 47,000 compounds were called active. This excerpt belongs to a sample that is enriched for actives. A number with no mark means an inactive call. Rule as the data show it: active = inhibition above about 30%; inactive = the rest.

The compounds below were run against Ubiquitin carboxyl-terminal hydrolase 30 (Homo sapiens) (UniProt Q70CQ3) (assay: blocks human USP30 ubiquitin-rhodamine cleavage (AID 1645860)). Conditions: purified USP30, Ub-rhodamine cleavage fluorescence; at 25 µM; stronger effect = higher value.
Ubiquitin carboxyl-terminal hydrolase 30 (Homo sapiens), sequence (Q70CQ3 whole entry, looked up): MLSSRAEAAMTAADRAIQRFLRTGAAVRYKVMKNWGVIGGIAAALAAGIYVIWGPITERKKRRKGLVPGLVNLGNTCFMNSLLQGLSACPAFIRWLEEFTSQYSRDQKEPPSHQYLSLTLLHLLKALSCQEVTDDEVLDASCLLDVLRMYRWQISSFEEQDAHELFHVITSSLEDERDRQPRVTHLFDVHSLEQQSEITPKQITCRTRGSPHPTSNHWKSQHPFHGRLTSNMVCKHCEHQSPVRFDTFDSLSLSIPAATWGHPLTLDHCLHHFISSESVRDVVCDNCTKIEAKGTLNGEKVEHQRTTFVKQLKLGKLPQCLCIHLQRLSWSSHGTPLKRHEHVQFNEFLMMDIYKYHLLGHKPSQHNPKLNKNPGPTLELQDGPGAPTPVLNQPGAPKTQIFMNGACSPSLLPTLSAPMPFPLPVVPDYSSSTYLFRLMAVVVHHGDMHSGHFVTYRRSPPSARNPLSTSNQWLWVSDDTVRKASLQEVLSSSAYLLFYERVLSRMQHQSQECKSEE

SMILES	inhibition
O=C(CSc1ncnc2c1nnn2-c1ccc(F)cc1)N1CCc2ccccc21	3.49%
Cc1c(C)n2c(SCC(=O)N(C)c3ccccc3)nnc2[nH]c1=O	6.75%
O=C(CCC(=O)N(c1ccccc1)c1ccccc1)Nc1ccccc1	-16.4%
CC1=C(c2ccc(C)cc2)S(=O)(=O)NC1=NCc1cccc(Br)c1	3.77%
Cn1nnc2c1CCN(C(=O)C1CCC1)C2COCc1ccccc1 (centres undefined)	-10.7%
O=C(Cn1c(=O)n(Cc2ccc3c(c2)OCO3)c(=O)c2ccccc21)NCc1ccco1	33% (active)
COc1ccc(CCNC(=O)[C@@H](NC(=O)[C@@H]2Cc3c([nH]c4ccccc34)C3c4ccccc4C(=O)N32)C(C)C)cc1 (some centres undefined)	-104%
CSc1ncccc1C(=O)Nc1ccnn1C(C)c1ccncc1 (centres undefined)	-23%
CSc1cccc(NC(=O)COc2ccc(C(=O)c3ccccc3)cc2)c1	-4.48%
O=C(Cc1ccc(F)cc1)Nc1ccccc1Cc1ccccc1	27.2%
COc1cccc(C2C(C(=O)Nc3ccccc3C)=C(C)Nc3ncnn32)c1OCc1ccccc1 (centres undefined)	-8.1%
O=C(Cn1cc(SCc2cccc(F)c2)c2ccccc21)N1CCCCCC1	35.3% (active)
Cc1cc(O)c(=O)cc2c1C[C@H]1CC(C)(C)/C=C/C[C@@]3(C)Oc4cc(=O)c(O)cc(C)c4C[C@@H]3C[C@H](O)[C@]1(C)O2	-161%
CN1CCOc2cc(S(=O)(=O)N(C)Cc3ccccc3)ccc21	29.5%
COc1ccccc1Nc1nc(-c2cnc(N3CCCC3)nc2C)cc(=O)[nH]1	23.2%
Cc1ccc(Cc2nc(CC(=O)Nc3ccc(F)cc3F)n[nH]2)cc1	-1.22%
O=C(OCC(=O)N1CCc2ccccc21)c1cccc([N+](=O)[O-])c1	-2.1%
COc1ccccc1OCc1nc(C)c(C(C)=O)s1	6.92%
O=C(O)CCNC(=O)/C(=C/c1ccc(Cl)cc1)NC(=O)c1ccco1	-2.38%
O=c1c2cnc(N3CCCC3)nc2ccn1-c1ccccc1	31% (active)

SMILES	inhibition
Cc1c(-c2nn3c(-c4ccco4)nnc3s2)cccc1[N+](=O)[O-]	-45.6%
CCn1c2ccccc2n2c(S(=O)(=O)Cc3ccccc3)nnc12	5.02%
Cc1nn(-c2ccc(F)cc2)c2c1C(C(=O)c1cc3ccccc3o1)CC(=O)N2 (centres undefined)	-18.2%
COc1ccc(C)cc1NC(=O)COC(=O)C1(c2ccccc2F)CCCC1	22.5%
Cc1ccc(Cn2c(C)c(CNCCC3=CCCCC3)c(C(=O)O)c2C)cc1	-1.85%
Cc1ccc(CNC(=O)c2cc(=O)nc3sc(N4CCCC(C)C4)nn23)cc1 (centres undefined)	30.1% (active)
CCCCCCSc1ncnc2c1sc1nc(-c3ccccc3)c3c(c12)CC(C)(C)OC3	-3.25%
CCn1cc(-c2ccnc3cc(C(=O)NC4CCOCC4)nn23)c(C)n1	-12.3%
Cc1ccc(F)cc1NC(=O)CN(C)Cc1ccc2c(c1)OCO2	-0.987%
CC(=O)Nc1ccc(S(=O)(=O)N2CCC(CN3CCCC(C)C3)CC2)cc1 (centres undefined)	-7.71%
COc1ccc(C2=Nc3ncnn3C2=NCc2ccc(F)cc2)cc1OC	0.0164%
CCOc1ccc2[nH]c3c(=O)n(Cc4cccnc4)cnc3c2c1	22%
O=C(CSc1nccn1C1CCCCC1)Nc1ccccc1F	24.6%
CSc1nccc(-c2ccc(F)cc2)c1C#N	30.3% (active)
COc1ccc(NC(=O)CSc2cn(Cc3ccccc3C)c3ccccc23)c(OC)c1	8.78%
Cc1cc2c(cc1S(=O)(=O)N1CCC(C(=O)N(C)Cc3ccco3)CC1)OCC(=O)N2	26.1%
Cc1nc(-c2cccc(NC(=O)C3CCN(c4ccccc4)C3=O)c2)no1 (centres undefined)	42.5% (active)
CC1CCCN(c2ccc(-c3nc(-c4cccnc4)no3)cc2[N+](=O)[O-])C1 (centres undefined)	-2.58%
CSCc1c(C)noc1-c1cc(C)on1	8.31%
O=C(CN1C(=O)c2cccnc2Sc2ccccc21)Nc1ccc(F)cc1F	-96.8%

SMILES	inhibition
CCCc1cc(=O)oc2cc(OC(=O)C3CCN(C(=O)c4ccc(Cl)cc4)CC3)ccc12	29.6%
COc1ccc(CCNCc2c(C(=O)O)n(Cc3ccc(Cl)cc3)c3ccccc23)c(OC)c1OC	18.6%
Cn1cc(-c2nc(C(=O)Nc3ccc(F)cc3)cs2)c2cccnc21	62.1% (active)
COc1ccc(NC(=O)CSc2cn(CC(=O)N3CCCC3)c3ccccc23)cc1	18.7%
O=C(COC(=O)c1ccc2[nH]c3c(c2c1)CCCC3)Nc1ccc(N2CCOCC2)cc1	-55.7%
COc1ccccc1OCCC(=O)Nc1cccc(S(=O)(=O)N(C)C)c1	11.1%
O=C1NCCCC12CCN(Cc1cnc3ccccc3n1)CC2	10.3%
CCCOc1ccc(C2Nc3ccccc3S(=O)(=O)N2Cc2ccccc2)cc1OCC (centres undefined)	11%
CCOc1ccc(CC(=O)N2CCN(c3ccc(OC)nn3)CC2)cc1	-11.9%
O=C(Cc1nc(-c2ccccn2)n[nH]1)NC1CCCCCC1	-21.9%
O=C1Nc2cc(C(=O)N3CCC4(CC3)OCCO4)ccc2N2C(=O)CCC12 (centres undefined)	1.12%
Cc1ccc(NC(=O)c2ccc3c(c2)N(S(C)(=O)=O)CC3)cc1C	-53.8%
CC(OC(=O)c1cn(-c2ccccc2)nc1-c1cccnc1)C(=O)Nc1cccc(S(=O)(=O)N(C)C)c1 (centres undefined)	55.1% (active)
O=C(CSc1nnc(-c2ccc3c(c2)OCO3)n1-c1ccccc1)OCC(=O)c1ccccc1	69.9% (active)
COc1ccc(-c2cc(=O)oc3c(C)c(OCc4ccccc4F)ccc23)cc1	44% (active)
c1ccc(-c2nccc(-c3ccc(-n4cncn4)cc3)n2)nc1	23.2%
Cc1nn(-c2ccccc2)c(C)c1S(=O)(=O)N1CCN(c2ccccn2)CC1	-17.2%
COc1cc(NS(=O)(=O)c2ccc3c(c2)N(C)CCO3)cc(OC)c1	0.0144%
COc1ccc(CCNC(=O)CSc2cn(CCNC(=O)c3ccccc3C)c3ccccc23)cc1OC	36.5% (active)
